Several values for one entry are separate records, joined by “and”; a condition that tells them apart may be missing. Equal values may be shown once. Screen size: about 5,500 compounds; about 2,000 (36%) were called active. Roughly 18% stayed inconclusive and do not appear here. Cut-off read from the data, not from the text of the source: active = normalized growth mostly below about 0.91 (no sharp cut-off); inconclusive = no clear call, values can overlap the other calls; inactive = mostly above about 0.92. The list shows a part of the results.
Assay: chemical genetic growth profiling, strain panel (AID 1159580);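 note: tested at 20 µM; growth read once vehicle control cultures reached saturation at 30 °C; 1 = growth at the plate median or of vehicle wells; lower values mean less growth of the strain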
Details: S. cerevisiae deletion strains, growth OD

Measured: normalized growth

CC(=O)O[C@H]1CC[C@@]2(C)C(C[C@@H](OC(C)=O)[C@]3(C)C2CC[C@@]2(C)[C@H](c4ccoc4)OC(=O)[C@H]4O[C@]423)C1(C)C (some centres not stated)
inactive: locus YAL013W, strain DEP1, stronger effect = lower value 0.993 | locus YAL021C, strain ccr4, stronger effect = lower value 1.01 | locus YAL026C, strain drs2, stronger effect = lower value 1 | locus YAL030W, strain snc1, stronger effect = lower value 0.99 | locus YBL061C, strain skt5, stronger effect = lower value 0.996 | locus YBR009C, strain hhf1, stronger effect = lower value 0.987 | locus YBR021W, strain FUR4, stronger effect = lower value 0.999 | locus YBR023C, strain chs3, stronger effect = lower value 0.997 | locus YBR171W, strain sec66, stronger effect = lower value 1 | locus YBR229C, strain ROT2, stronger effect = lower value 1 | locus YBR231C, strain swc5, stronger effect = lower value 1.01 | locus YBR279W, strain paf1, stronger effect = lower value 1 | locus YCL011C, strain gbp2, stronger effect = lower value 0.993 | locus YCL016C, strain dcc1, stronger effect = lower value 1 | locus YCL029C, strain bik1, stronger effect = lower value 1.01 | locus YCL061C, strain MRC1, stronger effect = lower value 1 | locus YCL069W, strain vba3, stronger effect = lower value 0.998 | locus YCR088W, strain abp1, stronger effect = lower value 0.995 | locus YDL005C, strain med2, stronger effect = lower value 0.996 | locus YDL035C, strain GPR1, stronger effect = lower value 0.998 | locus YDL040C, strain nat1, stronger effect = lower value 0.988 | locus YDL074C, strain BRE1, stronger effect = lower value 1.04 | locus YDL101C, strain DUN1, stronger effect = lower value 1.03 | locus YDL185W, strain tfp1, stronger effect = lower value 1.01 | locus YDL192W, strain arf1, stronger effect = lower value 0.992 | locus YDR001C, strain nth1, stronger effect = lower value 0.99 | locus YDR069C, strain doa4, stronger effect = lower value 0.991 | locus YDR101C, strain arx1, stronger effect = lower value 1.01 | locus YDR137W, strain rgp1, stronger effect = lower value 1.08 | locus YDR159W, strain sac3, stronger effect = lower value 0.983 | locus YDR162C, strain NBP2, stronger effect = lower value 1.02 | locus YDR195W, strain ref2 0.93 | locus YDR297W, strain sur2, stronger effect = lower value 0.999 | locus YDR318W, strain mcm21, stronger effect = lower value 1.01 | locus YDR334W, strain swr1, stronger effect = lower value 0.985 | locus YDR335W, strain msn5, stronger effect = lower value 0.999 | locus YDR388W, stronger effect = lower value 1.01 | locus YDR392W, strain spt3, stronger effect = lower value 0.914 | locus YDR502C, strain sam2, stronger effect = lower value 1.03 | locus YEL003W, strain gim4, stronger effect = lower value 0.991 | locus YEL037C, strain rad23, stronger effect = lower value 0.988 | locus YEL061C, strain CIN8 (second series), stronger effect = lower value 0.987 | locus YEL061C, strain CIN8, stronger effect = lower value 1.01 | locus YER015W, strain faa2, stronger effect = lower value 0.998 | locus YER016W, strain bim1, stronger effect = lower value 0.999 | locus YER110C, stronger effect = lower value 1.02 | locus YER111C, strain swi4, stronger effect = lower value 0.983 | locus YER155C, strain BEM2 (second series), stronger effect = lower value 0.988 | locus YER155C, strain BEM2, stronger effect = lower value 1 | locus YER167W, strain BCK2, stronger effect = lower value 0.993 | locus YFR010W, strain ubp6, stronger effect = lower value 0.992 | locus YGL078C, strain dbp3, stronger effect = lower value 1.02 | locus YGL086W, strain mad1, stronger effect = lower value 1.01 | locus YGL167C, strain pmr1, stronger effect = lower value 0.994 | locus YGL173C, strain kem1, stronger effect = lower value 1 | locus YGL227W, strain vid30, stronger effect = lower value 1 | locus YGL240W, strain doc1, stronger effect = lower value 0.978 | locus YGL248W, strain PDE1, stronger effect = lower value 1.02 | locus YGL253W, strain hxk2, stronger effect = lower value 1 | locus YGR078C, strain PAC10, stronger effect = lower value 1.02 | locus YGR135W, strain pre9, stronger effect = lower value 1.06 | locus YGR229C, strain SMI1, stronger effect = lower value 0.959 | locus YGR252W, strain gcn5, stronger effect = lower value 1.1 | locus YHR013C, strain ard1, stronger effect = lower value 0.981 | locus YHR027C, strain rpn1, stronger effect = lower value 0.998 | locus YHR030C, strain SLT2, stronger effect = lower value 1.05 | locus YHR079C, strain IRE1 (second series), stronger effect = lower value 1.02 | locus YHR079C, strain IRE1, stronger effect = lower value 1.04 | locus YHR094C, strain hxt1, stronger effect = lower value 1.01 | locus YHR129C, strain ARP1, stronger effect = lower value 1.01 | locus YHR142W, strain chs7, stronger effect = lower value 1.03 | locus YHR200W, strain rpn10, stronger effect = lower value 1.04 | locus YIL066C, strain RNR3, stronger effect = lower value 0.999 | locus YIL073C, strain SPO22, stronger effect = lower value 1.04 | locus YIL125W, strain kgd1, stronger effect = lower value 1.01 | locus YIR030C, strain dcg1, stronger effect = lower value 1 | locus YJL092W, strain hpr5, stronger effect = lower value 0.998 | locus YJL095W, strain BCK1 (second series), stronger effect = lower value 1 | locus YJL095W, strain BCK1, stronger effect = lower value 1.07 and 1.04 | locus YJL115W, strain asf1, stronger effect = lower value 0.997 | locus YJL129C, strain trk1, stronger effect = lower value 0.987 | locus YJL134W, strain LCB3, stronger effect = lower value 1.01 | locus YJL154C, strain vps35, stronger effect = lower value 1 | locus YJL164C, strain tpk1, stronger effect = lower value 0.995 | locus YJL166W, strain qcr8, stronger effect = lower value 1 | locus YJL168C, strain set2, stronger effect = lower value 1.01 | locus YJL187C, strain SWE1 (second series), stronger effect = lower value 1.04

Reference: PubChem BioAssay AID1159580 (chemical genetic matrix, 2015)
